# Experimental data published in PubChem BioAssay (NCATS).
# Several values for one entry are separate records, joined by “and”; a condition that tells them apart may be missing. Equal entries are not always repeated. Records with an inconclusive call do not appear. A call without a number means that no potency is given here. Activity calls are given as the source filed them. Unless noted, the call rests on the fitted dose curve; in most records, active means well fitted inhibition curve with a large enough effect; inconclusive means small, poorly fitted or top-dose-only effect; inactive means flat fitted curve, though single readings scatter.
# How the values were obtained:
# [1] = target: Ubiquitin carboxyl-terminal hydrolase 1 (Homo sapiens) (UniProt O94782); assay: Inhibitors of USP1/UAF1: Pilot qHTS (AID 504865); conditions: purified USP1/UAF1, Ub-rhodamine cleavage fluorescence; series mostly up to 114 µM; further: nearly all actives have a fitted effect of over 35% in size; further: potency means the concentration at half of the fitted maximal effect
# How it was run: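 Deubiquitinase activity followed as kinetic rhodamine fluorescence release from 150 nM Ub-Rho. 1 nM USP1/UAF1 with compound, after 15 min room-temperature preincubation, in HEPES pH 7.8 buffer containing TCEP, EDTA, BSA and Tween-20.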
# [2] = target: Estrogen receptor (Homo sapiens) (UniProt P03372); assay: qHTS assay for small molecule antagonists of estrogen receptor alpha signaling (AID 588513; active means well fitted curve in the direction sought with a large enough effect in the signal ratio, with a control signal flat, not every such curve was filed as active; the % refers to the signal ratio); conditions: ER-alpha-UAS-bla HEK293, beta-lactamase ratio, antagonist mode; series mostly up to 76.9 µM
# How it was run: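 Antagonist mode: inhibition of 0.5 nM 17-beta-estradiol-driven beta-lactamase reporter in HEK 293 ER-alpha-UAS-bla cells, 18 h at 37C, CCF4 readout after 2 h at RT. Normalised to estradiol and DMSO; titration fitted to Hill.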
# [3] = target: Estrogen receptor (Homo sapiens) (UniProt P03372); assay: qHTS assay for small molecule agonists of estrogen receptor alpha signaling (AID 588514; calls by dose curve; further: nearly all actives have a fitted effect of over 70% in size; further: potency means the concentration at half of the fitted maximal effect); conditions: ER-alpha-UAS-bla HEK293, beta-lactamase ratio, 18 h; series mostly up to 76.8 µM
# How it was run: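 Cells were plated at 5000/well, incubated 4 hrs at 37 C, dosed with compound titration series, incubated 18 hrs at 37 C, loaded with CCF4 dye for 2 hrs at RT, then fluorescence was read.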
# [4] = target: DNA dC->dU-editing enzyme APOBEC-3G (Homo sapiens) (UniProt Q9HC16); assay: qHTS for inhibitors of Vif-A3G interactions: Validation (AID 588379); conditions: Vif-A3G protein interaction assay; series mostly up to 46.1 µM
# How it was run: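 HeLa cells stably expressing Vif and A3G-eYFP, 700 cells/well, incubated overnight at 37 deg C, then exposed to compound overnight at 37 deg C. Inhibition of Vif-mediated degradation read as increased yellow fluorescence (Ex 488/Em 500-530) by laser-scanning cytometry.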
# [5] = target: Bile acid receptor (Homo sapiens) (UniProt Q96RI1); assay: qHTS assay for small molecule antagonists of farnesoid X receptor signaling (AID 588526; calls by dose curve); conditions: HEK293T FXR-UAS-bla, beta-lactamase ratio, antagonist mode; series mostly up to 76.7 µM
# How it was run: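 Beta-lactamase reporter antagonist mode: HEK293T FXR-UAS-bla cells, titrated compound, CDCA stimulation, 16 h 37 C, CCF4 dye 2 h RT. Data normalized to CDCA 50 uM and DMSO; Hill-fit IC50.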
# Bile acid receptor (Homo sapiens), sequence (Q96RI1 whole entry, looked up): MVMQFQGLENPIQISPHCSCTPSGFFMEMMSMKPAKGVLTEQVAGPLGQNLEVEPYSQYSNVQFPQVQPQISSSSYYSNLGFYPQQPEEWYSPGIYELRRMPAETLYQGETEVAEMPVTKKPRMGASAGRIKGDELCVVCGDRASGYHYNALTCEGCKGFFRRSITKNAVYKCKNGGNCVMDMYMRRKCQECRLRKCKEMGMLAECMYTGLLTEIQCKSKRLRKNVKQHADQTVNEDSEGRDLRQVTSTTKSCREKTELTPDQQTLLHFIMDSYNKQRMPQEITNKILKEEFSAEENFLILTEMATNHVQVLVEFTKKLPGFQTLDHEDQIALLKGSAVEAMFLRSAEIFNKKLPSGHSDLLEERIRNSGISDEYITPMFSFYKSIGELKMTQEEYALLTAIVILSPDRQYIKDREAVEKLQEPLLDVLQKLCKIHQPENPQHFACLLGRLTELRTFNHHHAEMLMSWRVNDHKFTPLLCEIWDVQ
# Ubiquitin carboxyl-terminal hydrolase 1 (Homo sapiens), sequence (O94782 whole entry, looked up): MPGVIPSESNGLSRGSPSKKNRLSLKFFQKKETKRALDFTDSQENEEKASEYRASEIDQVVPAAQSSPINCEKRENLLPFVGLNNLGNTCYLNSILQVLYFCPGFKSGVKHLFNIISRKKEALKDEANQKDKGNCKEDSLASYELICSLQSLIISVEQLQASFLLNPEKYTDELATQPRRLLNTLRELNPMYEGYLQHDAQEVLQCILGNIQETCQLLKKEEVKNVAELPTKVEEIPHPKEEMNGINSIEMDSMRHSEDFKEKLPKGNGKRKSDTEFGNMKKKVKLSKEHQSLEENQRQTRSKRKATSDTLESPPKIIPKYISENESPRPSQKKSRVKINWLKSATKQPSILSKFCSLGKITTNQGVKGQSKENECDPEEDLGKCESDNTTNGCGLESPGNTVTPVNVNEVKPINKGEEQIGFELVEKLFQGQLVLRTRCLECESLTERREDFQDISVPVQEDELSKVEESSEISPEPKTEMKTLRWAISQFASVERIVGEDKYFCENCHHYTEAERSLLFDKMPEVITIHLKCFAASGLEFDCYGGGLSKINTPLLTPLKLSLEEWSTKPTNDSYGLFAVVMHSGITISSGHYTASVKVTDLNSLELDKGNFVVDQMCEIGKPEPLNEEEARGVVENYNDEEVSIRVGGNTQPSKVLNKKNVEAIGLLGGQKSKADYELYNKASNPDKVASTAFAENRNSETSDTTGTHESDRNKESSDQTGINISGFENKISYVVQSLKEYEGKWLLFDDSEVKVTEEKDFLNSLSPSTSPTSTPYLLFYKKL
# DNA dC->dU-editing enzyme APOBEC-3G (Homo sapiens), sequence (Q9HC16 whole entry, looked up): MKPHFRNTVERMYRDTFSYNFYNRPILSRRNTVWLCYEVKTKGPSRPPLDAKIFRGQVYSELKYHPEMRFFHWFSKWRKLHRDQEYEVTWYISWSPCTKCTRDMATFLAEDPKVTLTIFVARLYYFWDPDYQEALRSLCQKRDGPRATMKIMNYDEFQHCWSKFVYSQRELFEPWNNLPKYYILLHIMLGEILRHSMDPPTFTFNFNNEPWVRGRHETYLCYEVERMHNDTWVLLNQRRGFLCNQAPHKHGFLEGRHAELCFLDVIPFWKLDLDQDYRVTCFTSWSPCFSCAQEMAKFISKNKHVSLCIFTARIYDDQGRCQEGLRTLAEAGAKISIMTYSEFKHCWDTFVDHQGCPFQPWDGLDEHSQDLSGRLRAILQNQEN
# Estrogen receptor (Homo sapiens), sequence (P03372 whole entry, looked up): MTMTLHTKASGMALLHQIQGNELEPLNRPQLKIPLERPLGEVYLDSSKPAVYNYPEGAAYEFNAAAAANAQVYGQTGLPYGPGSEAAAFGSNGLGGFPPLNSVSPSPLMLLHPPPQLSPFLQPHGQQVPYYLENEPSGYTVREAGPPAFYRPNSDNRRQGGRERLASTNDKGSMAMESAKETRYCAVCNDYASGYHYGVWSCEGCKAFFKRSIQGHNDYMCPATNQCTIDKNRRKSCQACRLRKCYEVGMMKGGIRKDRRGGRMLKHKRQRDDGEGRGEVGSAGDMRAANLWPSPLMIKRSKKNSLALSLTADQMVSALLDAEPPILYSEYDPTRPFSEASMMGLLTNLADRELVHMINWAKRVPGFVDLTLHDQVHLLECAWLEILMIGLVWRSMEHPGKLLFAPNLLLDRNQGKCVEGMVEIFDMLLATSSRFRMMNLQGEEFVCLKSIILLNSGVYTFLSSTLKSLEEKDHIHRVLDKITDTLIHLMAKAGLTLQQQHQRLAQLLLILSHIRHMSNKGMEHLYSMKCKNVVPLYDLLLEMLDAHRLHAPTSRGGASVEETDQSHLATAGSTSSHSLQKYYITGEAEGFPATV
compound,measurement,setting,value
Cc1c(C)c2c(c(C)c1OC(=O)CCC(=O)O)CC[C@@](C)(CCC[C@H](C)CCC[C@H](C)CCCC(C)C)O2,Potency,[1],35.5 µM (active)
COc1ccc(-c2noc(CC(=O)O)c2-c2ccc(OC)cc2)cc1,Potency,[1],inactive
C=C(C)C1CC=C(C)CC1 (stereo unspecified),Potency,[1],inactive
same,Potency,[2],inactive
same,Potency,[3],inactive
N=C(N)n1cccn1,Potency,[1],inactive
O=S(=O)(O)CC(S)CS (stereo unspecified),Potency,[1],inactive
CCN(CC)C(=S)S,Potency,[1],inactive
CC(=O)NCCCS(=O)(=O)O,Potency,[1],inactive
CN(C)C(=O)CCSC(SCCC(=O)O)c1cccc(/C=C/c2ccc3ccc(Cl)cc3n2)c1 (stereo unspecified),Potency,[1],50.1 µM (active)
COc1ccc(C[C@H](C)NC[C@@H](O)c2ccc(O)c(NC=O)c2)cc1,Potency,[1],inactive
same,outcome,[4],inactive
COc1cc(S(C)=O)ccc1-c1nc2ncccc2[nH]1 (stereo unspecified),Potency,[1],inactive
NC(=S)N=Nc1ccc(NN=C(N)N)cc1,Potency,[1],44.7 µM (active)
CC(=O)c1ccc2c(c1)N(CCCN1CCN(CCO)CC1)c1ccccc1S2,Potency,[1],inactive
C[C@H]1O[C@@H](O[C@H]2[C@@H](O)C[C@H](O[C@H]3[C@@H](O)C[C@H](O[C@H]4CC[C@@]5(C)[C@H](CC[C@@H]6[C@@H]5C[C@@H](O)[C@]5(C)[C@@H](C7=CC(=O)OC7)CC[C@]65O)C4)O[C@@H]3C)O[C@@H]2C)C[C@H](O)[C@@H]1O,Potency,[1],inactive
same,outcome,[4],inactive
O=C(O)Cc1nn(Cc2ccc(Br)cc2F)c(=O)c2ccccc12,Potency,[1],inactive
same,outcome,[4],inactive
O=C1[O][Bi][O]c2ccccc21,Potency,[1],inactive
O=P(O)(O)OC[C@H](O)CO,Potency,[1],inactive
O=C(/C=C/c1cccc(F)c1)NC1CC1,Potency,[1],inactive
Nc1ncnc2c1ncn2CCOCP(=O)(O)O,Potency,[1],inactive
C=CC[N+]1([C@H]2C[C@H]3[C@@H]4CC[C@H]5C[C@H](O)[C@@H](N6CCOCC6)C[C@]5(C)[C@H]4CC[C@]3(C)[C@H]2OC(C)=O)CCCC1,Potency,[1],inactive
CCCc1nc(C(C)(C)O)c(C(=O)OCc2oc(=O)oc2C)n1Cc1ccc(-c2ccccc2-c2nn[nH]n2)cc1,Potency,[1],inactive
CCCCCCCCCCCCCCCCCCCCCC(=O)Nc1ccn([C@@H]2O[C@H](CO)[C@@H](O)[C@@H]2O)c(=O)n1,Potency,[1],inactive
OC[C@H]1O[C@@H]2O[C@H]3[C@H](O)[C@@H](O)[C@@H](O[C@H]4[C@H](O)[C@@H](O)[C@@H](O[C@H]5[C@H](O)[C@@H](O)[C@@H](O[C@H]6[C@H](O)[C@@H](O)[C@@H](O[C@H]7[C@H](O)[C@@H](O)[C@@H](O[C@H]1[C@H](O)[C@H]2O)O[C@@H]7CO)O[C@@H]6CO)O[C@@H]5CO)O[C@@H]4CO)O[C@@H]3CO,Potency,[1],inactive
same,Potency,[2],inactive
same,Potency,[3],11.2 µM (active)
N[C@H](CC(=O)O)C(=O)O,Potency,[1],inactive
same,outcome,[4],inactive
CCCCC[C@H](O)/C=C/[C@H]1[C@H](O)CC(=O)[C@@H]1C/C=C\CCCC(=O)O,Potency,[1],inactive
Cc1cc(-c2ccc(N=Nc3ccc4c(S(=O)(=O)O)cc(S(=O)(=O)O)c(N)c4c3O)c(C)c2)ccc1N=Nc1ccc2c(S(=O)(=O)O)cc(S(=O)(=O)O)c(N)c2c1O,Potency,[1],11.2 µM (active) and 25.1 µM (active)
same,outcome,[4],inactive
CC(=O)Nc1c(I)c(C(=O)O)c(I)c(N(C)C(C)=O)c1I,Potency,[1],inactive
CN1CCCC(CN2c3ccccc3Sc3ccccc32)C1 (stereo unspecified),Potency,[1],inactive
O=C(O)COc1ccc(CCNS(=O)(=O)c2ccccc2)s1,Potency,[1],inactive
C[C@H](CCCC(C)(C)O)[C@H]1CC[C@H]2[C@@H]3CC=C4C[C@@H](O)CC[C@]4(C)[C@H]3CC[C@]12C,Potency,[1],inactive
CC1CC(O)CC(C)(C)C1 (stereo unspecified),Potency,[1],inactive
O=c1n(CC2CO2)c(=O)n(CC2CO2)c(=O)n1CC1CO1 (stereo unspecified),Potency,[1],inactive
same,Potency,[2],inactive
NC(N)=O,Potency,[1],inactive
same,Potency,[2],inactive
same,Potency,[3],inactive
CC(C)CCC[C@@H](C)[C@H]1CC[C@H]2[C@@H]3CC=C4C[C@@H](O)CC[C@]4(C)[C@H]3CC[C@]12C,Potency,[1],inactive
same,outcome,[5],inactive
ClC(Cl)Cl,Potency,[1],inactive
same,outcome,[5],inactive
CC(C)CCCCCCc1ccc(O)cc1,Potency,[3],2.51 µM (active)
NCCO/C=C/[C@H](N)C(=O)O,Potency,[1],inactive
same,Potency,[2],inactive
same,Potency,[3],inactive
same,outcome,[5],inactive
O=C1c2ccccc2C(=O)c2c1ccc(O)c2O,outcome,[4],inactive
CCCCO,Potency,[1],inactive
same,outcome,[5],inactive
OCl,Potency,[1],inactive
same,Potency,[2],inactive
same,Potency,[3],inactive
same,outcome,[5],inactive
CC1=CC(=O)NS(=O)(=O)O1,Potency,[1],inactive
same,outcome,[5],inactive
C=CC(C)(O)CC/C=C(\C)CCC=C(C)C (stereo unspecified),outcome,[5],inactive
NCCN,Potency,[1],inactive
same,Potency,[2],inactive
same,Potency,[3],0.199 µM (active)
